# Data published in the supplement of paper PMC7380943.
# Structures can show the parent of a compound that is named as a salt.
# Tested on: CLZ3 (HCA2 human fibroblast dual HR-NHEJ reporter)
# Experiment: HR repair efficiency (tdTomato+ cells) relative to control (log10 fold); higher = more homologous recombination
# Conditions: 5 µM; doxycycline 0.5 ug/mL
# 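Also: compound given one day before doxycycline, which switches on I-SceI endonuclease expression to create double-strand breaks within the integrated reporter.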
row,Compound,HR repair efficiency (log10)
1,C[N+](C)(C)[C@H](Cc1c[nH]c2ccccc12)C(=O)[O-] [Hypaphorine],-0.124
2,COc1cc2c(cc1OC)-c1cc3ccc(OC)c(OC)c3c[n+]1CC2 [Palmatine hydrochloride],0.0612
3,CCCCC[C@H](O)CC(=O)CCc1ccc(O)c(OC)c1 [6-Gingerol],0.0839
4,C[C@H]1[C@H](OC(=O)CCC(=O)O)O[C@@H]2O[C@@]3(C)CC[C@H]4[C@H](C)CC[C@@H]1[C@@]24OO3 [Artesunate],-0.241
5,C/C=C/c1cc(OC)c2c(c1)C(C)C(c1ccc(O)c(OC)c1)O2 (stereo not given) [Dehydrodiisoeugenol],-0.0825
6,O=c1c(O[C@@H]2O[C@H](CO)[C@@H](O)[C@H](O)[C@H]2O[C@@H]2O[C@H](CO)[C@@H](O)[C@H](O)[C@H]2O)c(-c2ccc(O)c(O)c2)oc2cc(O)cc(O)c12 [Baimaside],0.114
7,C[C@]12C[C@@H](O)[C@@H]3C[C@@]1(O[C@@H]1O[C@H](CO)[C@@H](O)[C@H](O)[C@H]1O)[C@@]3(COC(=O)c1ccccc1)C(=O)O2 [Albiflorin],0.153
8,C/C=C1\[C@H]2C=C(C)C[C@]1(N)c1ccc(=O)[nH]c1C2 [Huperzine-A],0.0391
9,COc1ccc(/C=C/C(=O)O)cc1O [Isoferulic acid],-0.0013
10,O=C(/C=C/c1ccc(O)c(O)c1)OC[C@H]1O[C@@H](OCCc2ccc(O)c(O)c2)[C@H](O)[C@@H](O)[C@@H]1O [Calceolarioside B],0.193
11,O=C(O)c1ccccc1 [Benzoic Acid],0.137
12,C[C@@H]1O[C@@H](Oc2cc(O)c3c(=O)c(O[C@@H]4O[C@@H](C)[C@H](O)[C@@H](O)[C@H]4O)c(-c4ccc(O)cc4)oc3c2)[C@H](O)[C@H](O)[C@H]1O [Kaempferitrin],0.0294
13,OCc1ccccc1O[C@@H]1O[C@H](CO)[C@@H](O)[C@H](O)[C@H]1O [Salicoside],0.251
14,O=C(O)c1cc(O)c2c(c1)C(=O)c1cccc(O)c1C2=O [Rhein],-0.07
15,"OC[C@H]1O[C@@H](Oc2c(O)cc(O)cc2/C=C/c2ccc(O)cc2)[C@H](O)[C@@H](O)[C@@H]1O [2,3,5,4'-Tetrahydroxy Stilbene 2-Ο-Β-D-Glucoside]",-0.0324
16,CC1(C)OC(=O)C=C[C@]2(C)[C@H]3CC[C@@]4(C)[C@H](c5ccoc5)OC(=O)[C@H]5O[C@]54[C@]3(C)C(=O)C[C@@H]12 [Obacunone],0.0481
17,C[C@H](CCC(=O)O)[C@H]1CC[C@H]2[C@@H]3C[C@H](O)[C@@H]4C[C@H](O)CC[C@]4(C)[C@H]3CC[C@]12C [Hyodesoxycholic acid],-0.322
18,Cn1c(=O)c2c(ncn2CC(O)CO)n(C)c1=O (stereo not given) [Diprophylline],0.116
19,CC1CCC(C(C)C)C(O)C1 (racemic) [dl-Menthol],0.0753
20,C[C@@H]1CC[C@@]2(OC1)O[C@H]1C[C@H]3[C@@H]4CC=C5C[C@@H](O)C[C@@H](O)[C@]5(C)[C@H]4CC[C@]3(C)[C@H]1[C@@H]2C [Ruscogenin],0.181

row,Compound,HR repair efficiency (log10)
1,Cn1c(=O)c2c(ncn2CC2OCCO2)n(C)c1=O [Doxofylline],0.0399
2,CCCCCCCCCCCCCCCC(=O)OC [Methyl Palmitate],0.0601
3,CC(C)=CCC[C@](C)(O[C@@H]1O[C@H](CO)[C@@H](O)[C@H](O)[C@H]1O)[C@H]1CC[C@]2(C)[C@@H]1[C@H](O)C[C@@H]1[C@@]3(C)CC[C@H](O)C(C)(C)[C@@H]3[C@@H](O[C@@H]3O[C@H](CO)[C@@H](O)[C@H](O)[C@H]3O[C@@H]3O[C@@H](C)[C@H](O)[C@@H](O)[C@H]3O)C[C@]12C [Ginsenoside Re],-0.0179
4,CC1(C)CC[C@]2(C(=O)O)CC[C@]3(C)C(=CC[C@@H]4[C@@]5(C)C[C@@H](O)[C@H](O)C(C)(C)[C@@H]5CC[C@]43C)[C@@H]2C1 [Maslinic Acid],-0.0914
5,O=c1c2ccccc2nc2n1CCc1c-2[nH]c2ccccc12 [Rutecarpine],-0.0255
6,C/C=C1/[C@H](O[C@@H]2O[C@H](CO)[C@@H](O)[C@H](O)[C@H]2O)OC=C(C(=O)OC)[C@H]1CC(=O)OCCc1ccc(O)c(O)c1 [Oleuropein],0.0478
7,CC1(C)CC[C@]2(C(=O)O)[C@H](O)C[C@]3(C)C(=CC[C@@H]4[C@@]5(C)CC[C@H](O)C(C)(C)[C@@H]5CC[C@]43C)[C@H]2C1 [Echinocystic acid],0.0642
8,C[C@H]1O[C@@H](O[C@H]2CC[C@@]3(C)[C@@H](CC[C@]4(C)[C@@H]3C=CC3=C5CC(C)(C)CC[C@]5(CO)[C@H](O)C[C@]34C)[C@]2(C)CO)[C@H](O)[C@@H](O[C@@H]2O[C@H](CO)[C@@H](O)[C@H](O)[C@H]2O)[C@H]1O [Saikosaponin B2],0.123
9,C[C@@]12C[C@H](c3ccoc3)O[C@@]13C[C@H](OC3=O)[C@H]1[C@H]2C[C@@H]2C[C@H]1C(=O)O2 [Diosbulbin B],0.0545
10,COc1cc(-c2oc3cc(O)cc(O)c3c(=O)c2O[C@@H]2O[C@H](CO)[C@@H](O)[C@H](O)[C@H]2O[C@@H]2O[C@@H](C)[C@H](O)[C@@H](O)[C@H]2O)ccc1O [Isorhamnetin 3-O-Neohesperoside],-0.0275
11,Cc1ccc(C(C)C)cc1 [p-Cymene],0.196
12,COc1cc2c(c(OC)c1OC)-c1c(cc(OC)c(OC)c1OC)C[C@H](C)[C@H](C)C2 [Schisandrin A],-0.0756
13,COc1cccc(OC)c1C(=O)OCc1cc(O)ccc1O[C@@H]1O[C@H](CO)[C@@H](O)[C@H](O)[C@H]1O [Curculigoside],0.0401
14,CC[C@H](C)[C@@H]1NC(=O)[C@@H]2CCCN2C(=O)[C@@H]2CCCN2C(=O)[C@@H]2CCCN2C(=O)[C@H](CC(C)C)NC(=O)CNC(=O)CNC(=O)[C@H](Cc2ccccc2)NC1=O [Heterophyllin B],0.0454
15,C[C@H]1O[C@H](O[C@@H]2[C@@H](O)[C@H](OCCc3ccc(O)c(O)c3)O[C@H](CO[C@H]3OCC(O)(CO)[C@@H]3O)[C@H]2OC(=O)/C=C/c2ccc(O)c(O)c2)[C@@H](O)[C@@H](O)[C@@H]1O (stereo not given in full) [Forsythoside B],0.076
16,COc1cc2c(c(OC)c1OC)-c1c(cc3c(c1OC)OCO3)C[C@H](C)[C@@](C)(O)C2 [Schizandrol B],-0.132
17,COc1cc(/C=C/c2ccc(O)cc2)cc(OC)c1 [Pterostilbene],0.242
18,C[C@@H]1O[C@@H](O[C@H]2[C@H](Oc3cc(O)c4c(c3)O[C@H](c3ccc(O)cc3)CC4=O)O[C@H](CO)[C@@H](O)[C@@H]2O)[C@H](O)[C@H](O)[C@H]1O [Naringin],-0.0146
19,Oc1cc(O)c2c(c1)O[C@H](c1ccc(O)c(O)c1)[C@H](O)C2 [Epicatechin (EC)],-0.306
20,CCCOC(=O)c1cc(O)c(O)c(O)c1 [Propyl gallate],0.0457
